Reference: PubChem BioAssay AID2284371 (EPA ToxCast)
Records with an inconclusive call do not appear. Activity calls are given as the source filed them. Rule for the calls: active = hit-call score of the fitted dose curve at least 0.9, where 1 is the maximum; inconclusive = response in the unintended direction; inactive = score below 0.9.

test: ATG_M_61_EcoTox2: Attagene TRANS-FACTORIAL EcoTox-2 HepG2 Assay for M61 Transcription Factor (Internal Marker)
Method: ATG_EcoTox2 is a cell-based, multiplexed assay created by modifying the existing Attagene TRANS-FACTORIAL system to include a panel of nuclear receptors from some or all the following species: human (Homo sapiens), african clawed frog (Xenopus laevis), rainbow trout (Oncorhynchus mykiss), japanese medaka (Oryzias latipes), and zebrafish (Danio rerio). The ECOTOX2-FACTORIAL format uses HepG2, a human liver cell line, with measurements taken at 24 hours after chemical dosing in a 24-well plate. ATG_M_61_EcoTox2 is one of 29 assay components calculated in the ATG_EcoTox2 assay. It is designed to make measurements of mRNA induction, a form of inducible reporter, as detected with fluorescence intensity signals by Reverse transcription polymerase chain reaction (RT-PCR) and Capillary electrophoresis technology.The assay endpoint ATG_M_61_EcoTox2 was analyzed in the positive analysis fitting direction relative to DMSO as the negative control and baseline of activity. Using a type of inducible reporter, measures of mRNA for gain-of-signal activity can be used to understand the background control at the transcription factor-level as they relate to the gene. Furthermore, this assay endpoint can be referred to as a secondary readout, because this assay has produced multiple assay endpoints where this one serves a background control function. To generalize the intended target to other relatable targets, this assay endpoint is annotated to the background measurement intended target family, where the subfamily is internal marker.
Human liver HepG2 cells are transiently transfected with multiple reporter transcription units (MRTUs) in 6-well plates using FuGene 6 reagent (Roche; 3 ml FuGene/1 mg DNA). The MRTU constructs are regulated by a cis-regulating element (promoter). Each RTU expresses a GAL4-UAS that regulates the transcription of a nearby target reporter gene sequence. A major difference between the CIS and TRANS system is that in CIS activities of endogenous TFs are measured, whereas the TRANS assay evaluates changes in activities of exogenous, chimeric NR-Gal4 proteins. […] At the end of 24 hour incubation, total RNA was isolated using TriZol reagent (Invitrogen). The isolated RNA is then reverse-transcribed using oligo(dT) primer and Mo-MLV reverse transcriptase (Invitrogen) with DNAse I (Ambion) treatment for 30 min. The one-tenth of the produced cDNA was amplified by PCR using Taq DNA polymerase (Invitrogen) and two reporter sequence-specific primers. […] The fragments were purified using Qiaquick PCR columns (Qiagen), analyzed on an ABI 3130xL genetic analyzer (Applied Biosystems) with peak positions identified by using a set of X-rhodamine (ROX)-labeled MapMarker1000 molecular weight standards (BioVentures). […]

SMILES | outcome
O=P(Oc1ccccc1)(Oc1ccccc1)Oc1ccccc1 | inactive
O=C(O)C(F)(F)C(F)(F)C(F)(F)C(F)(F)C(F)(F)C(F)(F)C(F)(F)F | inactive
CCCCOCN(C(=O)CCl)c1c(CC)cccc1CC | inactive
O=S(=O)(O)C(F)(F)C(F)(F)C(F)(F)C(F)(F)C(F)(F)C(F)(F)F | inactive
